In assay [1] the target is Myc proto-oncogene protein (Homo sapiens) (UniProt P01106). In words: ATG_Myc_CIS: Attagene CIS-FACTORIAL HepG2 Assay for human Myelocytomatosis (Myc) Proto-Oncogene Transcription Factor (AID 2282990). The note with it: HepG2, Attagene cis-reporter transcription factor activity; actives raise or lower the signal. In a few lines: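 HepG2 cells transiently transfected with multiple cis-promoter-driven reporter transcription units, so endogenous TF activity is read. After 24 h compound exposure, reporter mRNA was quantified by RT-PCR, 6-FAM labelling, HpaI digestion and capillary electrophoresis; bidirectional fit versus DMSO.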
Sequence of Myc proto-oncogene protein (Homo sapiens) (P01106 whole entry, looked up): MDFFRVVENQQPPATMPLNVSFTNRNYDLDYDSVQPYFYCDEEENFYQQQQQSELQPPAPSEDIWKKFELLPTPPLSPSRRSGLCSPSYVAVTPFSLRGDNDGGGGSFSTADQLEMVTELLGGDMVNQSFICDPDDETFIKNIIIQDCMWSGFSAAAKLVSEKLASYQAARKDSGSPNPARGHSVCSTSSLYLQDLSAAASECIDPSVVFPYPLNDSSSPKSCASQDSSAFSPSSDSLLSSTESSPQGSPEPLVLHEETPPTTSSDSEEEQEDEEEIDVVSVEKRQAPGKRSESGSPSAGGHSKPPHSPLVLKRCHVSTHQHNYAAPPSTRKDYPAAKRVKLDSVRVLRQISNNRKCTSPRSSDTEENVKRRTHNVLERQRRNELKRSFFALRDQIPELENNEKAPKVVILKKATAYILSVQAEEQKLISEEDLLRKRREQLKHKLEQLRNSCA

Assay [2] can be described thus: ATG_NF_kB_CIS: Attagene CIS-FACTORIAL HepG2 Assay for human Nuclear Factor Kappa B (NF-kB) (AID 2282991). Particulars: HepG2 Attagene cis-factorial NF-kB reporter mRNA; actives raise or lower the signal. An outline of the steps:
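Read-out: reporter transcript levels quantified by RT-PCR plus capillary electrophoresis of 6-FAM-labelled, HpaI-cut fragments. Transfected HepG2 cells, 24 h compound exposure, endogenous NF-kB-driven cis element; gain or loss scored versus DMSO.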

A short description of assay [3]: ATG_NRF2_ARE_CIS: Attagene CIS-FACTORIAL HepG2 Assay for human Nuclear Factor Erythroid 2 Related Factor 2 (NFR2) response to Antioxidant Response Elements (ARE) (AID 2282992). The note with it: HepG2 Attagene ARE/NRF2 reporter, transcription factor activity; actives raise or lower the signal. In a few lines: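 Using transiently transfected HepG2 cells exposed for 24 h, reporter mRNA levels were determined by RT-PCR with fluorescent primer extension and capillary electrophoresis, analysed for gain or loss of signal against DMSO.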

A short description of assay [4]: ATG_Oct_MLP_CIS: Attagene CIS-FACTORIAL HepG2 Assay for human Octamer-Binding Transcription Factor (Oct) (AID 2282993). Particulars: HepG2 Attagene cis-factorial Oct reporter, mRNA; actives raise or lower the signal. In a few lines:
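Multiplexed cis-reporter assay in human liver HepG2 cells, 24 h incubation. Reporter RNA amplified and labelled, then resolved by capillary electrophoresis; DMSO serves as negative control and baseline.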

The target of assay [5] is human Peroxisome Proliferator-activated Receptor alpha (PPARa), PPARA (gene 5465) (UniProt Q07869). As to the kind of experiment: ATG_PPARa_TRANS: Attagene TRANS-FACTORIAL HepG2 Assay for human Peroxisome Proliferator-activated Receptor alpha (PPARa) (AID 2283001; active = hit-call score of the fitted dose curve at least 0.9, where 1 is the maximum). In a few lines:
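Exposure: 24 h, transiently transfected HepG2 cells. Endpoint: GAL4-UAS reporter mRNA, RT-PCR with capillary electrophoresis fluorescence. Baseline: DMSO; increases fitted.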

Assay [6] deals with human Peroxisome Proliferator-activated Receptor delta (PPARd), PPARD (gene 5467) (UniProt Q03181). In words: ATG_PPARd_TRANS: Attagene TRANS-FACTORIAL HepG2 Assay for human Peroxisome Proliferator-activated Receptor delta (PPARd) (AID 2283002; active = hit-call score of the fitted dose curve at least 0.9, where 1 is the maximum). An outline of the steps: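 HepG2 cells transiently transfected with multiplexed GAL4-UAS reporter units and exogenous chimeric NR-Gal4 proteins; 24 h compound exposure. Reporter mRNA measured by RT-PCR, 6-FAM labelling, HpaI digestion and capillary electrophoresis; gain of signal versus DMSO.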
Sequence of human Peroxisome Proliferator-activated Receptor delta (PPARd), PPARD (gene 5467) (Q03181 whole entry, looked up, the tested form may be a part): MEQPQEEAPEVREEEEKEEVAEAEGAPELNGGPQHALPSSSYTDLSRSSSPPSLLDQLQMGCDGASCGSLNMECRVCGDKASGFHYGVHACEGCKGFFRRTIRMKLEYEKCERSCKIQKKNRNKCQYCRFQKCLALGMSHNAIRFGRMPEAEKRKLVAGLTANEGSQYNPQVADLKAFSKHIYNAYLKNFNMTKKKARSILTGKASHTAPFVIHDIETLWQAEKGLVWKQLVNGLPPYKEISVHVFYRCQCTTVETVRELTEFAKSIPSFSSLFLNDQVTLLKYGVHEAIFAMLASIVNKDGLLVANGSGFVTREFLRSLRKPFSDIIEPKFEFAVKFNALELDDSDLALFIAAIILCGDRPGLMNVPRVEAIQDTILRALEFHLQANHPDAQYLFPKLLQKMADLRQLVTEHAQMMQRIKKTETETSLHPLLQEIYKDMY

The target in assay [7] is human Retinoic Acid Receptor beta (RARb), RARB (gene 5915) (UniProt P10826). As to the kind of experiment: ATG_RARb_TRANS: Attagene TRANS-FACTORIAL HepG2 Assay for human Retinoic Acid Receptor beta (AID 2283004; active = hit-call score of the fitted dose curve at least 0.9, where 1 is the maximum). An outline of the steps:
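Induction of reporter mRNA from a chimeric RARb-Gal4 construct was measured by RT-PCR, FAM labelling, HpaI digestion and capillary electrophoresis. Measurements followed 24 h compound treatment of transiently transfected human HepG2 liver cells, with DMSO as baseline.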

Assay [8] deals with Peroxisome proliferator-activated receptor gamma (Homo sapiens) (UniProt P37231). As to the kind of experiment: ATG_PPARg_TRANS: Attagene TRANS-FACTORIAL HepG2 Assay for human Peroxisome Proliferator-activated Receptor-gamma (PPARg) (AID 2283007; active = hit-call score of the fitted dose curve at least 0.9, where 1 is the maximum). In a few lines: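 Read-out: reporter mRNA induction, detected by fluorescence after RT-PCR and capillary electrophoresis. Transiently transfected human HepG2 liver cells carrying a chimeric NR-Gal4 construct were dosed for 24 h; activity was fitted upward relative to DMSO.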
Sequence of Peroxisome proliferator-activated receptor gamma (Homo sapiens) (P37231 whole entry, looked up, the tested form may be a part): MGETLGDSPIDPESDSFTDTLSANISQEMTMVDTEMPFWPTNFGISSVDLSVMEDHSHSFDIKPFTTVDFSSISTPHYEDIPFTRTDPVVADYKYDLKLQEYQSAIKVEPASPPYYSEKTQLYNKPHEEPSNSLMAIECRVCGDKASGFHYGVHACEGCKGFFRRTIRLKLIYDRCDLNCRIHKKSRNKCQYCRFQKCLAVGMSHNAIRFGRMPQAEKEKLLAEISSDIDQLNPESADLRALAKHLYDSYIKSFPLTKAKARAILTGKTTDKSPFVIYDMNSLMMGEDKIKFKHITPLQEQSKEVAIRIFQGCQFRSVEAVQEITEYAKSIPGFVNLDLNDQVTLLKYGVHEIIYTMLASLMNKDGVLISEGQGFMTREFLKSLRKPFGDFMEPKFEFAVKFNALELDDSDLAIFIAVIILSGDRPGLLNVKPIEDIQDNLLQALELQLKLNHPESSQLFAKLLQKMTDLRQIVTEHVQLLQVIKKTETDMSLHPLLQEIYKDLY

Assay [9] has as its target Nuclear receptor subfamily 1 group I member 2 (Homo sapiens) (UniProt O75469). In words: ATG_PXR_TRANS: Attagene TRANS-FACTORIAL HepG2 Assay for human Pregnane X Receptor (PXR) (AID 2283008; active = hit-call score of the fitted dose curve at least 0.9, where 1 is the maximum). In a few lines: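 Multiplexed TRANS reporter panel in HepG2; this component tracks PXR-Gal4-driven reporter mRNA after 24 h dosing, measured by RT-PCR with capillary electrophoresis fluorescence, fitted against DMSO.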

In assay [10] the target is human Retinoic Acid Receptor gamma (RARg), RARG (gene 5916) (UniProt P13631). In words: ATG_RARg_TRANS: Attagene TRANS-FACTORIAL HepG2 Assay for human Retinoic Acid Receptor gamma (RARg) (AID 2283009; active = hit-call score of the fitted dose curve at least 0.9, where 1 is the maximum). An outline of the steps:
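Gain-of-signal relative to DMSO is reported from fluorescent capillary electrophoresis of RT-PCR reporter products. These came from HepG2 cells expressing transfected RARg-GAL4 chimeras with UAS reporters, harvested 24 h after dosing.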

Assay [11] deals with human RAR-related Orphan Receptor beta (RORb), RORB (gene 6096) (UniProt Q92753). As to the kind of experiment: ATG_RORb_TRANS: Attagene TRANS-FACTORIAL HepG2 Assay for human RAR-related Orphan Receptor beta (RORb) (AID 2283010; active = hit-call score of the fitted dose curve at least 0.9, where 1 is the maximum). In a few lines:
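Multiplexed transcription-factor reporter assay: HepG2 cells transiently carrying NR-Gal4/GAL4-UAS constructs, 24 h treatment, mRNA quantified by RT-PCR plus capillary electrophoresis fluorescence; activity scored as induction over DMSO.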

The target in assay [12] is Retinoic acid receptor alpha (Homo sapiens) (UniProt P10276). As to the kind of experiment: ATG_RARa_TRANS: Attagene TRANS-FACTORIAL HepG2 Assay for human Retinoic Acid Receptor alpha (RARa) (AID 2283005; active = hit-call score of the fitted dose curve at least 0.9, where 1 is the maximum). An outline of the steps:
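HepG2 cells transiently transfected with multiple reporter units expressing chimeric RARα-GAL4 fusion, with GAL4-UAS-driven reporters. After 24 h compound exposure, reporter mRNA induction quantified by RT-PCR and capillary electrophoresis with fluorescent labeling; gain-of-signal fitted relative to DMSO control.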

Assay [13] in a line: BSK_3C_TissueFactor: BioMAP Diversity Plus: 3C Assay for Tissue Factor Biomarker Activity (AID 2282997). Particulars: BioMAP 3C HUVEC, tissue factor biomarker readout; actives raise or lower the signal. An outline of the steps:
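Tissue factor on primary human umbilical vein endothelium was read by ELISA 24 h after dosing, gain or loss relative to DMSO. Cytotoxicity ran alongside via SRB (0.1%, TCA-fixed, 560 nm).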

A short description of assay [14]: BSK_3C_uPAR: BioMAP Diversity Plus: 3C Assay for Urokinase-type plasminogen activator receptor (uPAR) Biomarker Activity (AID 2282998). The note with it: BioMAP 3C HUVEC, uPAR biomarker ELISA; actives raise or lower the signal. In a few lines:
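Dose primary human umbilical vein endothelial cells, incubate 24 h, measure cell-surface uPAR by ELISA, then fit the signal in both directions against the DMSO negative control.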

Assay [15] in a line: BSK_3C_VCAM1: BioMAP Diversity Plus: 3C Assay for Vascular cell adhesion molecule 1 (VCAM1) Biomarker Activity (AID 2282999). The note with it: BioMAP 3C HUVEC, VCAM1 ELISA, cytokine-stimulated; actives raise or lower the signal. An outline of the steps:
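Vascular primary endothelium (human umbilical vein) was exposed to chemicals and assayed 24 h later. VCAM-1 levels came from ELISA, with DMSO serving as baseline for bidirectional fitting.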

Assay [16] can be described thus: BSK_4H_Eotaxin3: BioMAP Diversity Plus: 4H Assay for Eotaxin 3 Biomarker Activity (AID 2283000).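 Also: CCL26 protein level quantified by ELISA in parallel with SRB cytotoxicity check.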 Particulars: primary human endothelial cells (HUVEC); actives raise or lower the signal. An outline of the steps: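 Human umbilical vein endothelial cells (BSK_4H system) dosed with test chemical; Eotaxin-3 (CCL26) measured by ELISA 24 h after dosing. Bidirectional curve fitting relative to DMSO negative control as baseline.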

Read-out in assay [17]: Intercellular Adhesion Molecule 1 (ICAM1), ICAM1 (gene 3383)
In words: BSK_3C_ICAM1: BioMAP Diversity Plus: 3C Assay for Intercellular Adhesion Molecule 1 (ICAM1) Biomarker Activity (AID 2283003). Particulars: primary human endothelial cells (HUVEC); actives raise or lower the signal. An outline of the steps:
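Using DMSO as baseline, bidirectional curve fitting was applied to ICAM-1 ELISA signals from HUVEC in the 3C system, measured 24 h after compound addition.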

A short description of assay [18]: BSK_3C_Proliferation: Cell Proliferation Assessment in the BioMAP Diversity Plus: 3C Assay (AID 2283006). Particulars: primary human endothelial cells (HUVEC). In a few lines:
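Measured here: sulforhodamine B (0.1%) staining of TCA-fixed sub-confluent umbilical vein endothelial cultures 48 h post-dosing, absorbance 560 nm. DMSO served as negative control and baseline; both signal gain and loss were modelled.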

Assay [19] has as its target human RAR-related Orphan Receptor gamma (RORg), RORC (gene 6097) (UniProt P51449). As to the kind of experiment: ATG_RORg_TRANS: Attagene TRANS-FACTORIAL HepG2 Assay for human RAR-related Orphan Receptor gamma (RORg) (AID 2283011; active = hit-call score of the fitted dose curve at least 0.9, where 1 is the maximum). In a few lines: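 Reporter transcripts from a transfected RORg-GAL4 chimera in HepG2 cells were quantified 24 h after dosing by RT-PCR, 6-FAM labelling, HpaI digestion and capillary electrophoresis; increases over DMSO baseline were fitted.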

Records with an inconclusive call do not appear. Activity calls are given as the source filed them. The calls were made as follows, unless noted: active = hit-call score of the fitted dose curve at least 0.9, where 1 is the maximum; inactive = score below 0.9.

Sequence of human Retinoic Acid Receptor gamma (RARg), RARG (gene 5916) (P13631 whole entry, looked up, the tested form may be a part): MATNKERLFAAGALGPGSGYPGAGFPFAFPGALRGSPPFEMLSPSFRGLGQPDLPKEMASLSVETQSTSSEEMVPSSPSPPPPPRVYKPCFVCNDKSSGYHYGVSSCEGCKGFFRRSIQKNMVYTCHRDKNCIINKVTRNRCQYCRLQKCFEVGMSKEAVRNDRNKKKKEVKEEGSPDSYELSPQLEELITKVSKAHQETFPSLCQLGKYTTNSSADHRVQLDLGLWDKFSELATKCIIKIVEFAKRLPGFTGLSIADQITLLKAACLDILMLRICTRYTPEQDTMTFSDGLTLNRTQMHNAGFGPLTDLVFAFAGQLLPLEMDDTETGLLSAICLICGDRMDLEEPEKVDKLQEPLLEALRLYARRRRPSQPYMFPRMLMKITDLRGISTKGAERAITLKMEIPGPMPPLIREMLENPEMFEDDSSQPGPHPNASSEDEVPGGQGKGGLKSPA
Sequence of human RAR-related Orphan Receptor beta (RORb), RORB (gene 6096) (Q92753 whole entry, looked up, the tested form may be a part): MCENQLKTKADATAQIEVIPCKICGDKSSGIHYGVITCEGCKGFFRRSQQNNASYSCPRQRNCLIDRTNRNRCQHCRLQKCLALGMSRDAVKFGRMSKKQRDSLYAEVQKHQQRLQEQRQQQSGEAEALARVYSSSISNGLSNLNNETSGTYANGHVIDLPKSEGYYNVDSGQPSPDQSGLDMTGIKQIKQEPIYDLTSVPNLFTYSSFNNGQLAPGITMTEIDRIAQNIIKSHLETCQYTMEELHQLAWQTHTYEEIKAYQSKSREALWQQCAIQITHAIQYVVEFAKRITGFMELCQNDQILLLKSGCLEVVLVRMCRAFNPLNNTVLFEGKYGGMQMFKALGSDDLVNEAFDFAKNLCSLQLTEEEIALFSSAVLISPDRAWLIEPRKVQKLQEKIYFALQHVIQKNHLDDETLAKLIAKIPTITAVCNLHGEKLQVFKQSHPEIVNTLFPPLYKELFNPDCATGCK
Sequence of human Peroxisome Proliferator-activated Receptor alpha (PPARa), PPARA (gene 5465) (Q07869 whole entry, looked up, the tested form may be a part): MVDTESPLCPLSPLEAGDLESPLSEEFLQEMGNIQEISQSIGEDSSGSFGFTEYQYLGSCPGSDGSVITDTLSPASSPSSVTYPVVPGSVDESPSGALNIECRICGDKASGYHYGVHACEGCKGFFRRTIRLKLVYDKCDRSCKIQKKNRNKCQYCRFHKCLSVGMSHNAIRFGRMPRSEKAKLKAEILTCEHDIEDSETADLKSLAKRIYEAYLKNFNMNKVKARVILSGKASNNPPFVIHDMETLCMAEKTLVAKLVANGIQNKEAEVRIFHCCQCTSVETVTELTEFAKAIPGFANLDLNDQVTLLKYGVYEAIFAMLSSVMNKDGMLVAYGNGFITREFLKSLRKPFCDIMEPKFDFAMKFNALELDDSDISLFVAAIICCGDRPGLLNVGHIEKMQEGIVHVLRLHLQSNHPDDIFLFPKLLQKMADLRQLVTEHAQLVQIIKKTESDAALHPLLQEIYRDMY
Sequence of Nuclear receptor subfamily 1 group I member 2 (Homo sapiens) (O75469 whole entry, looked up, the tested form may be a part): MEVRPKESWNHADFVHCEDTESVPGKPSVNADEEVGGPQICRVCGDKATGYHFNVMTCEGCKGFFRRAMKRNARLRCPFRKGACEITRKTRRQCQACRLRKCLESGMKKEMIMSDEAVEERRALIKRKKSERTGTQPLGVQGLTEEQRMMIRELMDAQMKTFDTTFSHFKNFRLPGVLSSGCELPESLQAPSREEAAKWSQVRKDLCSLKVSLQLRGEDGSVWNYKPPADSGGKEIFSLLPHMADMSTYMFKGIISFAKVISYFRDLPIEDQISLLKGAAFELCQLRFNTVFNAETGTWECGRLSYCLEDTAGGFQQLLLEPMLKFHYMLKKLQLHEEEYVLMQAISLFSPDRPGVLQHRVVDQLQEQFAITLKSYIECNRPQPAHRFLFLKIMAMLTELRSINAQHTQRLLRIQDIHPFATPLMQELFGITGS
Sequence of Retinoic acid receptor alpha (Homo sapiens) (P10276 whole entry, looked up, the tested form may be a part): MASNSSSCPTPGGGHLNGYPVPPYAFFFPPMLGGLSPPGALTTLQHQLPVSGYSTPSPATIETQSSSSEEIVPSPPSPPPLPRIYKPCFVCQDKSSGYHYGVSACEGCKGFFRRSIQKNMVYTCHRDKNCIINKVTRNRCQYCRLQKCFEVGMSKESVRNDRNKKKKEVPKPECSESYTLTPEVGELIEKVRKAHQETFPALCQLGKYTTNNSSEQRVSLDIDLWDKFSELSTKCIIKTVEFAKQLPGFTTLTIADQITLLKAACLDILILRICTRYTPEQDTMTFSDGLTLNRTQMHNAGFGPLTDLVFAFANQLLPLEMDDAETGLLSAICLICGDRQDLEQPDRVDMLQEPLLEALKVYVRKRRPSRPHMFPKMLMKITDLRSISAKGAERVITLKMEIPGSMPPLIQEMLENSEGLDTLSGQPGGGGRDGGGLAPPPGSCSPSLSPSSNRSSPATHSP
Sequence of human RAR-related Orphan Receptor gamma (RORg), RORC (gene 6097) (P51449 whole entry, looked up, the tested form may be a part): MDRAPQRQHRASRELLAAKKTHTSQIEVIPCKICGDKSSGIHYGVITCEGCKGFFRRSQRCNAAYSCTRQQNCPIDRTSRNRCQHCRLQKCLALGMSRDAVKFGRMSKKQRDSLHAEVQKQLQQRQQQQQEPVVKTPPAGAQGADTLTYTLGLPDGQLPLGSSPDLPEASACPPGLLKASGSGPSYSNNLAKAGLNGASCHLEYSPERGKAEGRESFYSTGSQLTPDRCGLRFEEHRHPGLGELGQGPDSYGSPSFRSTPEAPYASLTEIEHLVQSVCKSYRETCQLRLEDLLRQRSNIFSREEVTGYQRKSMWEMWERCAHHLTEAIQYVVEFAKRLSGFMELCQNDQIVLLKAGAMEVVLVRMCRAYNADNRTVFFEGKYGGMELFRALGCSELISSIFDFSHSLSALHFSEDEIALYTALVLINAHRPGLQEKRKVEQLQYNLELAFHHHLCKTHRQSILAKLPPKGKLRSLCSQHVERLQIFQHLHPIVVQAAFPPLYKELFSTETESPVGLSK
Sequence of human Retinoic Acid Receptor beta (RARb), RARB (gene 5915) (P10826 whole entry, looked up, the tested form may be a part): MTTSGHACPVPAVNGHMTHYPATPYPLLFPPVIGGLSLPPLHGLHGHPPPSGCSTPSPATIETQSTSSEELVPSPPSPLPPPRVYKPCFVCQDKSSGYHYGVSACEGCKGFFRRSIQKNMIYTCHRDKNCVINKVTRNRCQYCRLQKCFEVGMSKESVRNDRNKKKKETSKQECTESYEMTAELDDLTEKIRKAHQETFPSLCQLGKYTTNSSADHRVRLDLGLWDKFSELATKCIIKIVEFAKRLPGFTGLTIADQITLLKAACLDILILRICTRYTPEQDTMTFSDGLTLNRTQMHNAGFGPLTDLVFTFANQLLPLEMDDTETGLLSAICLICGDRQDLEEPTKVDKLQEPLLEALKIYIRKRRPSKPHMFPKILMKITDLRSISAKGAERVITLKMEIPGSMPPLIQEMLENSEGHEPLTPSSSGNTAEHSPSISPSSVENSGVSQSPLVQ

As to `Cc1ccc(S(=O)(=O)Oc2ccc(N=Nc3ccc(-c4ccc(N=Nc5c(O)ccc6cc(S(=O)(=O)O)cc(S(=O)(=O)O)c56)c(C)c4)cc3C)cc2)cc1`, the molecule was classed as inactive in [1], in assay [2], in assay [3], in assay [4], in [5] and in assay [6]. In addition, the outcome in [7], in assay [9], in assay [10] and in assay [11] was inactive. Moreover, the half-maximal activity concentration (AC50) in assay [8] was 18.3 µM (active).
With `CC=Cc1ccc(OC)c(OC)c1`, the result in [1], in assay [2], in [3], in assay [4], in assay [5] and in assay [8] was inactive. Further, in [9], the AC50 is 27.6 µM (active).
Consider `CC(C)(C)OC(=O)c1ccc(O)cc1`, for which the molecule was classed as inactive in [1], in assay [2], in assay [6] and in assay [9]. For the same molecule, the AC50 in assay [3] was 35 µM (active); in [4], 100 µM (active); in assay [8], 39.4 µM (active).
Consider `C[Si](C)(C)O[Si](C)(C)C`, for which the molecule was classed as inactive in [1], in [2], in assay [3], in assay [4], in assay [5] and in assay [6]. The molecule was classed as inactive in [12].
Turning to `CC(=O)O[C@@H]1CC2CCC1(C)C2(C)C` (stereo partly drawn), the molecule was called inactive in assay [1], in assay [2], in assay [3], in assay [4], in assay [5] and in assay [8]. For the same molecule, the molecule was classed as inactive in [10] and in assay [11].
In the case of `O=C(Nc1ccc([N+](=O)[O-])cc1)Nc1ccc([N+](=O)[O-])cc1` (tested in a mixture with another compound), the result in assay [1], in assay [2], in assay [3], in [4], in [5] and in assay [8] was inactive. Moreover, the call in assay [9] and in [10] was inactive.
Turning to `COC(=O)c1ccc(OC)cc1`, the result in assay [1], in assay [2], in assay [3], in assay [4], in [5] and in assay [8] was inactive. In assay [9], the molecule was called inactive.
Regarding `CN(C)C(=O)Nc1ccc(Oc2ccc(Cl)cc2)cc1`, the call in assay [1], in assay [2], in assay [4], in assay [13], in assay [15] and in [16] was inactive. The outcome in assay [5], in assay [17] and in [18] was inactive. Further, the half-maximal activity concentration (AC50) in [3] was 61.4 µM (active); in assay [14], 2.32 µM (active); in assay [8], 17.4 µM (active); in assay [9] it was 26.6 µM (active).
Turning to `CC(C)C(OC(=O)c1ccccc1)C(C)(C)COC(=O)c1ccccc1` (stereo not drawn), the molecule was classed as inactive in [1], in [2], in [3], in [4], in assay [6] and in [8]. Also, in [10], the result was inactive. The half-maximal activity concentration (AC50) in assay [9] is 2.45 µM (active).
`C=C(C)C1CC=C(C)C(=O)C1` (stereo not drawn): the molecule was classed as inactive in [1], in assay [2], in assay [3], in assay [4], in [5] and in [12]. The result in [8] and in assay [9] was inactive.
For `CCCCCCCCCC(=O)OC`, the call in assay [1], in assay [2], in assay [3], in [4], in [5] and in assay [9] was inactive. Moreover, the molecule was called inactive in assay [19]. In addition, the half-maximal activity concentration (AC50) in assay [8] is 57.1 µM (active).
On to `C=Cc1ccc(C(C)(C)C)cc1`, for which the molecule was classed as inactive in assay [1], in assay [2], in assay [3], in assay [4], in [6] and in [9]. Also, the molecule was called inactive in [19].
Consider `N#Cc1cscn1`, for which the molecule was called inactive in [1], in [2], in [3], in [4] and in assay [9].
In the case of `OCCCCC(O)CO` (stereo not drawn), the result in assay [1], in assay [2], in assay [3], in assay [4], in assay [7] and in assay [12] was inactive. Also, the result in assay [9], in [11] and in assay [19] was inactive.

The values are drawn from PubChem BioAssay (EPA / NIEHS).
